According to paper PMC7862700, “An all-to-all approach to the identification of sequence-specific readers for epigenetic DNA modifications on cytosine”:

Legend:
Test in all cases: DAPPL (digital affinity profiling via proximity ligation, sequencing); 10 mM Tris-HCl pH 7.5, 50 mM NaCl, 1 mM DTT, 4% glycerol, room temperature, 30 min; GST-TFs on glutathione beads, 16-mer random dsDNA library, 0.1% formaldehyde crosslink after washing; high values mean tight binding
Details in all cases: protein: recombinant; tags: N-terminal GST; dsDNA, one strand shown
[1] = biological target: T1, FLI1 (Homo sapiens, UniProt Q01543 1-452)
T1 sequence: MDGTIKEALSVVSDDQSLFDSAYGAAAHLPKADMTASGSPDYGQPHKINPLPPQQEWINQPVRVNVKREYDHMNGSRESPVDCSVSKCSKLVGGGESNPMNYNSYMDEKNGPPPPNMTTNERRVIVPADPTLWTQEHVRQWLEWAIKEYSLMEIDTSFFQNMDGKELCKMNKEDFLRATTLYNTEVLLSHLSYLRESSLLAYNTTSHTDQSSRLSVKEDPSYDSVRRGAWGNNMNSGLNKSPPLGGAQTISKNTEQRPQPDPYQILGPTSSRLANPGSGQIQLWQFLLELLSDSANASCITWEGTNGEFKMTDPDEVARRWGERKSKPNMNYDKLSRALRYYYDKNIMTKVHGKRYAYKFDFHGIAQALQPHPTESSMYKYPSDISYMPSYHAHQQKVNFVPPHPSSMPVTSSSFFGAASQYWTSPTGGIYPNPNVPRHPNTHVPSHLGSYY
Outline: (§1)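 Beads coated with glutathione captured GST-fused human transcription factors that had been expressed in yeast, and the factors were then given DNA barcodes and pooled with a tag-only sample. The pools were incubated with 200 nmole of a random double-stranded 16-mer DNA library in Tris/NaCl/DTT/glycerol buffer for 30 min at room temperature, washed, crosslinked with 0.1% formaldehyde and proximity-ligated with BsaI/T4 ligase at 37 °C for 1 h. PCR amplification and Illumina NextSeq500 sequencing came last. Binding signal is each hexamer's read frequency for a factor divided by its frequency for the tag-only sample.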

[2] = biological target: T2, ELK1 (Homo sapiens, UniProt P19419 1-428)
T2 sequence: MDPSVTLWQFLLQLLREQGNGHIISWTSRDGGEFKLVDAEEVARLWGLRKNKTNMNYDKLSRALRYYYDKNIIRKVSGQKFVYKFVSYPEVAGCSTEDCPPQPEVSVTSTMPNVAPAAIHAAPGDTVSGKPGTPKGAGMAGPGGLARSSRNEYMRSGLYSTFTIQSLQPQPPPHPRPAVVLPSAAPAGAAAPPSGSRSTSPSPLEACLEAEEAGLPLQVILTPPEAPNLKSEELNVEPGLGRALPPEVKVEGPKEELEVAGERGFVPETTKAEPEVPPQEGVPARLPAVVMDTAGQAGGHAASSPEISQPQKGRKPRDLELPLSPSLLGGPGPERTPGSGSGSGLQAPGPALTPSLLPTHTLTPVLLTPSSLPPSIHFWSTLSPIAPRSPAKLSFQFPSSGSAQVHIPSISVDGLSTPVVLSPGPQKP
Outline: as §1

[3] = biological target: T3, GABPA (Homo sapiens, UniProt Q06546 1-454)
T3 sequence: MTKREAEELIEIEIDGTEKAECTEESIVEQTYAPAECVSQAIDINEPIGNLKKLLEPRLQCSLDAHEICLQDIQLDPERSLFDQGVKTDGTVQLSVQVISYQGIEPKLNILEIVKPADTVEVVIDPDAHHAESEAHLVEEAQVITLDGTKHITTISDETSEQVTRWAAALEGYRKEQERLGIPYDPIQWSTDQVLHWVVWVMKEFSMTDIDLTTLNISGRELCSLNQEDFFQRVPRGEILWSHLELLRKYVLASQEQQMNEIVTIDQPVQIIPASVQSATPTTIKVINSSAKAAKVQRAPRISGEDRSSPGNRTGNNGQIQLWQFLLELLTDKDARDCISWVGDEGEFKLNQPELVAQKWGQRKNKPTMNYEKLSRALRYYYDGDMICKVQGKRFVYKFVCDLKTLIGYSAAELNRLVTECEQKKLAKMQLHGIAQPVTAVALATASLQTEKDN
Outline: as §1

[4] = biological target: T4, ERG (Homo sapiens, UniProt P11308 1-479)
T4 sequence: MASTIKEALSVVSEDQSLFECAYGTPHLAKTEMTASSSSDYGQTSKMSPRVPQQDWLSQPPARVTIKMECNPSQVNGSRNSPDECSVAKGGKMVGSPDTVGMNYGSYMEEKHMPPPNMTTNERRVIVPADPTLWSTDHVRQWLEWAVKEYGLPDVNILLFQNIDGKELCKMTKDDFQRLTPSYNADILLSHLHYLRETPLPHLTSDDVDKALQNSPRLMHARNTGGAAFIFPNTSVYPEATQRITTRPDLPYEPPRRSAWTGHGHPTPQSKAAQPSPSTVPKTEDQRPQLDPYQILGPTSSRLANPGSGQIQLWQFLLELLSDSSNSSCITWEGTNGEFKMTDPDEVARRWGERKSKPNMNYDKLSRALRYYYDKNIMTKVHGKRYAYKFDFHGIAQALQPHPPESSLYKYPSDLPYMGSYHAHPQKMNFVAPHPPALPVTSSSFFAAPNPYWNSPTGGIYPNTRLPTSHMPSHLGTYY
Outline: as §1

[5] = biological target: ELF1 (Homo sapiens, UniProt P32519 1-619)
Sequence of ELF1 (P32519 whole entry): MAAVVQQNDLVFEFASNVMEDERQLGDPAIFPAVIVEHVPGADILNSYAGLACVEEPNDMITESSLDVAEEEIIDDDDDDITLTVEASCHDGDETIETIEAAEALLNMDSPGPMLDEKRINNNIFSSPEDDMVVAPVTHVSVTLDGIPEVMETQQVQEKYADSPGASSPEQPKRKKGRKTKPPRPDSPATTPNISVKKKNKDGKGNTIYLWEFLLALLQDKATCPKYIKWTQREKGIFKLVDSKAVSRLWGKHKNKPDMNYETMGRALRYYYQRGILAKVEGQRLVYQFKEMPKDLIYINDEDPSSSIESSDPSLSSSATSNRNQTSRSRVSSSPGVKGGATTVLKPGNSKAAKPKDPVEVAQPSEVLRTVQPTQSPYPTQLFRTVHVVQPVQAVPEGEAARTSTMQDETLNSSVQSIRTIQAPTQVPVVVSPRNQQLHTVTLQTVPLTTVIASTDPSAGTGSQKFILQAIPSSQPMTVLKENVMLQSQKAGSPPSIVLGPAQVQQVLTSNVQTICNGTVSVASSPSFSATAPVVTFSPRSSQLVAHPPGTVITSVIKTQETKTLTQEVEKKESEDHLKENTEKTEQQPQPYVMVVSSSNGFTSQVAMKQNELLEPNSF
Outline: as §1

[6] = biological target: T5, EHF (Homo sapiens, UniProt Q9NZC4 1-300)
T5 sequence: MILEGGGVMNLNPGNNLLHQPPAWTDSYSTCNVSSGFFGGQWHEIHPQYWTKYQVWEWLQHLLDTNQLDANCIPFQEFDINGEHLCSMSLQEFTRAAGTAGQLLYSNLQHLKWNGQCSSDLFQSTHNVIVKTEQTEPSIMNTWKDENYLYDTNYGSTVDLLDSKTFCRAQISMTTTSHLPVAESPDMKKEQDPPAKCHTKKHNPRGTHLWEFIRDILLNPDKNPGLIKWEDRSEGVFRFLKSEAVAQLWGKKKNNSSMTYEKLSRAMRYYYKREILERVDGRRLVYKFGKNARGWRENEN
Outline: as §1

[7] = biological target: SPI1 (Homo sapiens, UniProt P17947 1-270)
Outline: as §1

[8] = biological target: SPIB (Homo sapiens, UniProt Q01892 1-262)
Sequence of SPIB (Q01892 whole entry): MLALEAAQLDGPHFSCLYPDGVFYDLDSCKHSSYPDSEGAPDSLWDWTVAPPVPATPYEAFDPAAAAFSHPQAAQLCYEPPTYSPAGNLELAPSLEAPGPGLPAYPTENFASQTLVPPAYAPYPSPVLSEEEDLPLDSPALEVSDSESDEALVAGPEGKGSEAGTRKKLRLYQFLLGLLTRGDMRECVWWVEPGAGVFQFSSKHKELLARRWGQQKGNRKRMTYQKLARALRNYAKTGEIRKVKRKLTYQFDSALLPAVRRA
Outline: as §1

[9] = biological target: T6, ELK3 (Homo sapiens, UniProt P41970 1-407)
T6 sequence: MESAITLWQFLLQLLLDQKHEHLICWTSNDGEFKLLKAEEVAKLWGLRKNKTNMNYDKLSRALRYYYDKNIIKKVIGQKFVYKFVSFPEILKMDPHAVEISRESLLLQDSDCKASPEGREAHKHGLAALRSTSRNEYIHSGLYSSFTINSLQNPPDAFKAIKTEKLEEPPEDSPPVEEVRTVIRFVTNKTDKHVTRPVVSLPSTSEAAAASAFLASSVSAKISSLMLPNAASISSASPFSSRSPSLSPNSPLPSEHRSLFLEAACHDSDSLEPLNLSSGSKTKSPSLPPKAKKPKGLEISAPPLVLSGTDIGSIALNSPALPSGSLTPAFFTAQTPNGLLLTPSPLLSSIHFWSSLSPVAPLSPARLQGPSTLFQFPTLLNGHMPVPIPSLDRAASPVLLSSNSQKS
Outline: as §1

Sequence | binding signal [1] | binding signal [2] | binding signal [3] | binding signal [4] | binding signal [5] | binding signal [6] | binding signal [7] | binding signal [8] | binding signal [9]
GGGCTC | 1.21 fold enrichment (6-mer frequency, TF over GST control) | 1.24 fold enrichment (6-mer frequency, TF over GST control) | 1.32 fold enrichment (6-mer frequency, TF over GST control) | 1.17 fold enrichment (6-mer frequency, TF over GST control) | 1.2 fold enrichment (6-mer frequency, TF over GST control) | 1.03 fold enrichment (6-mer frequency, TF over GST control) | 1.11 fold enrichment (6-mer frequency, TF over GST control) | 1.26 fold enrichment (6-mer frequency, TF over GST control) | 1.22 fold enrichment (6-mer frequency, TF over GST control)
ACTGCG | 1.24 fold enrichment (6-mer frequency, TF over GST control) | 1.32 fold enrichment (6-mer frequency, TF over GST control) | 1.26 fold enrichment (6-mer frequency, TF over GST control) | 1.26 fold enrichment (6-mer frequency, TF over GST control) | 1.35 fold enrichment (6-mer frequency, TF over GST control) | 1.37 fold enrichment (6-mer frequency, TF over GST control) | 1.33 fold enrichment (6-mer frequency, TF over GST control) | 1.3 fold enrichment (6-mer frequency, TF over GST control) | 1.25 fold enrichment (6-mer frequency, TF over GST control)
GAACAC | 1.25 fold enrichment (6-mer frequency, TF over GST control) | 1.19 fold enrichment (6-mer frequency, TF over GST control) | 1.13 fold enrichment (6-mer frequency, TF over GST control) | 1.17 fold enrichment (6-mer frequency, TF over GST control) | 1.19 fold enrichment (6-mer frequency, TF over GST control) | 1.12 fold enrichment (6-mer frequency, TF over GST control) | 1.16 fold enrichment (6-mer frequency, TF over GST control) | 1.2 fold enrichment (6-mer frequency, TF over GST control) | 1.08 fold enrichment (6-mer frequency, TF over GST control)
CGGCAT | 1.07 fold enrichment (6-mer frequency, TF over GST control) | 1.13 fold enrichment (6-mer frequency, TF over GST control) | 1.07 fold enrichment (6-mer frequency, TF over GST control) | 1.11 fold enrichment (6-mer frequency, TF over GST control) | 1.08 fold enrichment (6-mer frequency, TF over GST control) | 1.09 fold enrichment (6-mer frequency, TF over GST control) | 1.13 fold enrichment (6-mer frequency, TF over GST control) | 1.19 fold enrichment (6-mer frequency, TF over GST control) | 1.09 fold enrichment (6-mer frequency, TF over GST control)
GGAAAT | 2.51 fold enrichment (6-mer frequency, TF over GST control) | 2.64 fold enrichment (6-mer frequency, TF over GST control) | 2.39 fold enrichment (6-mer frequency, TF over GST control) | 3.22 fold enrichment (6-mer frequency, TF over GST control) | 2.39 fold enrichment (6-mer frequency, TF over GST control) | 3.06 fold enrichment (6-mer frequency, TF over GST control) | 2.6 fold enrichment (6-mer frequency, TF over GST control) | 2.88 fold enrichment (6-mer frequency, TF over GST control) | 2.69 fold enrichment (6-mer frequency, TF over GST control)
ACTCCC | 1.52 fold enrichment (6-mer frequency, TF over GST control) | 1.2 fold enrichment (6-mer frequency, TF over GST control) | 1.42 fold enrichment (6-mer frequency, TF over GST control) | 1.45 fold enrichment (6-mer frequency, TF over GST control) | 1.46 fold enrichment (6-mer frequency, TF over GST control) | 1.38 fold enrichment (6-mer frequency, TF over GST control) | 1.38 fold enrichment (6-mer frequency, TF over GST control) | 1.42 fold enrichment (6-mer frequency, TF over GST control) | 1.43 fold enrichment (6-mer frequency, TF over GST control)
TTAATC | 1.28 fold enrichment (6-mer frequency, TF over GST control) | 1.21 fold enrichment (6-mer frequency, TF over GST control) | 1.2 fold enrichment (6-mer frequency, TF over GST control) | 1.17 fold enrichment (6-mer frequency, TF over GST control) | 1.2 fold enrichment (6-mer frequency, TF over GST control) | 1.22 fold enrichment (6-mer frequency, TF over GST control) | 1.21 fold enrichment (6-mer frequency, TF over GST control) | 1.31 fold enrichment (6-mer frequency, TF over GST control) | 1.31 fold enrichment (6-mer frequency, TF over GST control)
